PubChem BioAssay (NCATS)
Inconclusive results are not listed. Activity calls are given as the source filed them. Unless noted, calls come from the whole dose curve; as a rule, active = well fitted curve in the direction sought with a large enough effect; inconclusive = small, poorly fitted or top-dose-only effect, or another doubt; inactive = no such curve, though single readings can be large; an effect the other way counts as inactive or inconclusive.

Columns and labels:
[1] = qHTS for Activators of Parkin Expression: LOPAC Validation Assay (NLuc Reporter) (AID 720572;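 note: 0% = DMSO and 100% = positive control compound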)
How it was run: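 Cells harboring the Parkin-promoter coincidence reporter were treated for 24 h at seven concentrations. NLuc output was measured sequentially after the FLuc channel and scaled between DMSO and positive control values.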

[2] = target: T1, Hexokinase-4 (Homo sapiens) + Glucokinase regulatory protein (Homo sapiens) (UniProt P35557+Q14397); assay: qHTS assay for inhibitors of recombinant human GCK-GKRP interaction: Diaphorase-coupled assay (AID 743205)
T1 sequence (P35557 whole entry, looked up): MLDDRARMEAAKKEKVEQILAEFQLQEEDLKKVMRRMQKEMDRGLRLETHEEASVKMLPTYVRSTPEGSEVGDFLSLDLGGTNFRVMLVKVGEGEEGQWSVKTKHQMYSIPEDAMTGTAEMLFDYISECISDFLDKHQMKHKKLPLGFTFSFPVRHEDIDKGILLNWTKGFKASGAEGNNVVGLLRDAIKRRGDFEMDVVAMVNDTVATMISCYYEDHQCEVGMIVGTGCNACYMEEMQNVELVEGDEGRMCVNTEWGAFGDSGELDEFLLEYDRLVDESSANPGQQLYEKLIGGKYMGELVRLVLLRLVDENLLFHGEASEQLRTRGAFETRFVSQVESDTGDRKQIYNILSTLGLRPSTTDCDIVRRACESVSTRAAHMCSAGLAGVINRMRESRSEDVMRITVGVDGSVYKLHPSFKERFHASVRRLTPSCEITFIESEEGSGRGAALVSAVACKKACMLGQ
T1 sequence (Q14397 whole entry, looked up): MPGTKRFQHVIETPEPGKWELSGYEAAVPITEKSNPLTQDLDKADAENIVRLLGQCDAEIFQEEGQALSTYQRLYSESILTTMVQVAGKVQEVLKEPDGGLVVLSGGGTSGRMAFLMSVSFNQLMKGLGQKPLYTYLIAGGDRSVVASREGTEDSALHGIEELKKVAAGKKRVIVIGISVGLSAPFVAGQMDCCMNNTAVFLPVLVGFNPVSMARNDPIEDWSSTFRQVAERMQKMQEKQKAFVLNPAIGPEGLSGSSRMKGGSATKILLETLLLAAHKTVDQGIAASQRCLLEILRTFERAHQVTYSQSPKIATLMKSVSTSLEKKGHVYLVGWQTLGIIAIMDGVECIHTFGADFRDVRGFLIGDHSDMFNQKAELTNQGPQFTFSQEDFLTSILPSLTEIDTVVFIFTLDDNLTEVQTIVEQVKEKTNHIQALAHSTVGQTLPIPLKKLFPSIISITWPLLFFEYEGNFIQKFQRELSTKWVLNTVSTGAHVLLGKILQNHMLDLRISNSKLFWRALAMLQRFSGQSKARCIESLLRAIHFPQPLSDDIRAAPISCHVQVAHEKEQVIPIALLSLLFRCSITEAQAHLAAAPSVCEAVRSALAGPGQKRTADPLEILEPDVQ
How it was run: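 Inhibitors of the GCK–GKRP complex relieve GKRP suppression of GCK, detected through a G6PDH–diaphorase cascade reducing resazurin. Human GST-GCK and FLAG-GKRP are used at 10 nM with 5 mM glucose and 0.4 mM ATP.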

[3] = target: T1, Hexokinase-4 (Homo sapiens) + Glucokinase regulatory protein (Homo sapiens); assay: qHTS assay for inhibitors of recombinant human GCK-GKRP interaction: ADP-Glo assay (AID 743206);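 note: plate controls were DMSO plus enzyme for no effect and no enzyme for full effect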
How it was run: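 Pin-transferred compounds meet a 15 nM GST-GCK/15 nM FLAG-GKRP/2 uM S6P mix (dispense concentrations). ATP is then added to 0.4 mM final with 5 mM glucose, and the reaction runs 60 min at room temperature. ADP is quantified luminescently.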

[4] = target: T1, Hexokinase-4 (Homo sapiens) + Glucokinase regulatory protein (Homo sapiens); assay: qHTS assay for inhibitors of recombinant human GCK-GKRP interaction: HTRF assay (AID 743207);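 note: 0% = DMSO with GCK present and -100% = DMSO wells lacking GCK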
How it was run: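 Steps: dispense GCK–GKRP complex (5 nM each, GST- and FLAG-tagged) with 2 uM S6P; pin in compounds; add XL665/Eu-cryptate-labelled antibodies; incubate 60 min at room temperature; read time-resolved FRET at 665 and 615 nm.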

[5] = qHTS Assay for Identifying Gametocytocidal Compounds (AID 743244); note: potency is the fitted concentration of half-maximal effect; conditions: P. falciparum 3D7 stage III-V gametocytes, alamarBlue, 72 h; max response: stronger effect = lower value
How it was run: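 A resazurin-based viability read-out was applied to mature P. falciparum gametocytes: 72 h compound treatment, then 24 h dye incubation, with falling fluorescence signalling gametocytocidal effect.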

[6] = Natriuretic polypeptide receptor (hNpr1) antagonism - Pilot counterscreen GloSensor control cell line (AID 1347045; calls by dose curve; note: potency is the fitted concentration of half-maximal effect)
How it was run: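 The SNP-driven cGMP luminescence signal (50 uM, 20 min, room temperature) was measured in GloSensor HEK293 control cells. Compounds were tested as a LOPAC titration series and preincubated for 30-50 min.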

[7] = target: T2, Tyrosine-protein phosphatase non-receptor type substrate 1 (Homo sapiens) + Leukocyte surface antigen CD47 (Homo sapiens) (UniProt P78324+Q08722); assay: CD47-SIRPalpha protein protein interaction - LANCE assay qHTS validation (AID 1347057; active = well fitted curve in the direction sought with a large enough effect in the signal ratio, with a control signal flat, not every such curve was filed as active; the % refers to the signal ratio; note: series mostly up to about 38 µM; 0% is about no effect)
T2 sequence (P78324 whole entry, looked up, the tested form may be a part): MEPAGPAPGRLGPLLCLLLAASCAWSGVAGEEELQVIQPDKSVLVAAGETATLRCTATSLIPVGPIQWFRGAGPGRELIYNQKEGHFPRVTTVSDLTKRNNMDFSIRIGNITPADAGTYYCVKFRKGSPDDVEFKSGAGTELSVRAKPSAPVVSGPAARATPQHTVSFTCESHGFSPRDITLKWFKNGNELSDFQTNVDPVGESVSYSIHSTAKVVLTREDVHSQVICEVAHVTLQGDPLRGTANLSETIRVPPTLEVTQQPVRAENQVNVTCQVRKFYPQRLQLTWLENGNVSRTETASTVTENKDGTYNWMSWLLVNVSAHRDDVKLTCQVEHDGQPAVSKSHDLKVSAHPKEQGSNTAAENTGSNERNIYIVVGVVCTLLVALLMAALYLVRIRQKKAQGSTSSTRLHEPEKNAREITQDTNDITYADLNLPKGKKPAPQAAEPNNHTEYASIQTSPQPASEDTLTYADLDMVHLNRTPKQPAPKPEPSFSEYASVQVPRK
T2 sequence (Q08722 whole entry, looked up, the tested form may be a part): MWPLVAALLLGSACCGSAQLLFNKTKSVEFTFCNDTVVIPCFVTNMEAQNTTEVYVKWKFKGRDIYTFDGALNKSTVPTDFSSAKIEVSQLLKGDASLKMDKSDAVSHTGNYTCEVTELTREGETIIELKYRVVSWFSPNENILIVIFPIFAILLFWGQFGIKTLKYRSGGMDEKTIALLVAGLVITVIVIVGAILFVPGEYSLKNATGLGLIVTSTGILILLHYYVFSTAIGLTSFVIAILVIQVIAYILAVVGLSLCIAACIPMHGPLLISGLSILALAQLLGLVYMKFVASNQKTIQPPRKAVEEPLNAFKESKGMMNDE
How it was run: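 Inhibition of soluble CD47/SIRPalpha ectodomain association by titrated compounds, measured as 665/615 nm time-resolved FRET ratio after sequential 30 min room-temperature incubations.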

[8] = target: T2, Tyrosine-protein phosphatase non-receptor type substrate 1 (Homo sapiens) + Leukocyte surface antigen CD47 (Homo sapiens); assay: CD47-SIRPalpha protein protein interaction - HTRF assay qHTS validation (AID 1347058; active = well fitted curve in the direction sought with a large enough effect in the signal ratio, not every such curve was filed as active; the % refers to the signal ratio; note: series mostly up to about 38 µM; 0% is about no effect)
How it was run: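 Soluble extracellular domains (6His-CD47, Avi-tag-biotinylated SIRPalpha) in PBS pH 7.4 with 0.05% IGEPAL CA-630. Compounds were preincubated 30 min at RT with CD47 and anti-His-Eu, then SIRPalpha and SAV-XL665 were added. TR-FRET 665/615 ratio.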

[9] = target: T2, Tyrosine-protein phosphatase non-receptor type substrate 1 (Homo sapiens) + Leukocyte surface antigen CD47 (Homo sapiens); assay: CD47-SIRPalpha protein protein interaction - Alpha assay qHTS validation (AID 1347059);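 note: bead proximity luminescence from CD47 binding SIRPalpha after compound preincubation with SIRPalpha; % is set by controls: 0 for no effect and ±100 for the full control effect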
How it was run: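 In PBS (pH 7.4) with 0.05% IGEPAL CA-630, compound is preincubated with biotin-Avi-SIRPalpha ectodomain before His-CD47 ectodomain and affinity beads are added. Light-protected room-temperature incubations; AlphaScreen readout.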

[10] = target: Parathyroid hormone/parathyroid hormone-related peptide receptor (Homo sapiens) (UniProt Q03431); assay: qHTS for PTHR1 Agonists: Optimization Screen against the NCGC LOPAC library (AID 1347079);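 note: GloSensor cAMP luminescence in HEK-293 GP2 cells expressing human PTHR1 with IBMX; 0% is about no effect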
How it was run: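 Signal increase flags agonism. GP2 cells, derived from HEK-293, express human PTHR1 and a GloSensor cAMP construct.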

[11] = target: Lysine-specific demethylase 5B (Homo sapiens) (UniProt Q9UGL1); assay: Optimization screen for KDM5B Histone Demethylases FDH coupled qHTS against the LOPAC library (AID 1347166); note: 0% is about no effect
Chain of Lysine-specific demethylase 5B (Homo sapiens) (Q9UGL1 whole entry, looked up): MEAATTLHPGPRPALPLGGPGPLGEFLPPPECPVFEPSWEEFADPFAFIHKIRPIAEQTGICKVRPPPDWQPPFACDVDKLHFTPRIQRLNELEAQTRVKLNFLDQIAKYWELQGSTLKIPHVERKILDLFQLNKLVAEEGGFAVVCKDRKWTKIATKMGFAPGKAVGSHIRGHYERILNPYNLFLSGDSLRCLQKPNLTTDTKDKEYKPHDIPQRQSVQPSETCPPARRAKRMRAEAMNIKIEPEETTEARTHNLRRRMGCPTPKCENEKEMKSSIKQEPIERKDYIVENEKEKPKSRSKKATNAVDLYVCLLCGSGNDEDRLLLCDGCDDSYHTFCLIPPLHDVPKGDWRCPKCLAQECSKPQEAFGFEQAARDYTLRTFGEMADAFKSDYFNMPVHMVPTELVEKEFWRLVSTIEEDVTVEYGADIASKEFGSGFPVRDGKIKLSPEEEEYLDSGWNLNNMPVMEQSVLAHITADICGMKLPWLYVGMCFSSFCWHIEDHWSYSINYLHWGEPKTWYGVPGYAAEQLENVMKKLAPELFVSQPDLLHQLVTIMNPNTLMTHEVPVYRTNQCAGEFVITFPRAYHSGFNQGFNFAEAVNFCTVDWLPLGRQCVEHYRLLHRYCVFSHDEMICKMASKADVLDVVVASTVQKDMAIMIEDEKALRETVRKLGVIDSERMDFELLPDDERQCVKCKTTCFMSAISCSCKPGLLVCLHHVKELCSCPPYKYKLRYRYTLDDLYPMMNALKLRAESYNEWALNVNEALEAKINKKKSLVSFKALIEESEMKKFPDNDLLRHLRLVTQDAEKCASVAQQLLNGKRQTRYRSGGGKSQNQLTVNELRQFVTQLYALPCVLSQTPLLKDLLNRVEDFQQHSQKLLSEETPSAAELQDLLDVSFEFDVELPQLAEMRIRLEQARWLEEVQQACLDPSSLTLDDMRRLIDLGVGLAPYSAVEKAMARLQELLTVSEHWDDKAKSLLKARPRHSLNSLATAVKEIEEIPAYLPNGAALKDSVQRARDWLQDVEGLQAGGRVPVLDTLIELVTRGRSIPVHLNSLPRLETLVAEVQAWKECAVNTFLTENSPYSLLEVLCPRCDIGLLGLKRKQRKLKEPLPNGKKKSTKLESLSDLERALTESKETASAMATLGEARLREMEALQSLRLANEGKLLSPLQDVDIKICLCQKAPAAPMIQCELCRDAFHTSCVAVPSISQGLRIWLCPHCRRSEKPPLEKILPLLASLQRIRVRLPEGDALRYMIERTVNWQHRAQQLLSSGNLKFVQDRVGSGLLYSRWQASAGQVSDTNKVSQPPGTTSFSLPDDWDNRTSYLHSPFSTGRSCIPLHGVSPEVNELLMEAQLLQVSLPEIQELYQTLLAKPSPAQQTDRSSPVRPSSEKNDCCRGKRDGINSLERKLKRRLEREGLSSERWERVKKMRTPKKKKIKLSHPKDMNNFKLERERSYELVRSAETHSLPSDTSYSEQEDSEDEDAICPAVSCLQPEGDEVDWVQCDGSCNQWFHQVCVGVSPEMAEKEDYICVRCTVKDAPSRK
How it was run: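 KDM5BDeltaAP (200nM final) in 50mM HEPES pH 7.5, 0.01% Tween-20 was preincubated with compound for 10 min at room temperature. A substrate mix of 12.5uM H3K4Me3, 25uM a-ketoglutarate, ascorbate, Fe2+, NAD+ and formaldehyde dehydrogenase was then added. NADH fluorescence (340/450 nm) was read initially and after 30 min.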

[12] = qHTS for inhibitors of adenylyl cyclases using a fission yeast platform: a pilot screen against the NCATS LOPAC library (AID 1347410);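 note: plate controls were DMSO vehicle for no effect and DPI positive control for full effect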
How it was run: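 Growth medium went into the plates first, then compounds were pinned (final up to 57 µM), then CHP2027 yeast were added. Plates were incubated overnight (18 h) at 30C in the dark, and GFP was measured by laser scanning cytometry.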

[13] = Validation qHTS assay for inhibitors of Activation Induced Cytidine Deaminase (AID): UDG Counterscreen signal (AID 1347427); note: 0% is about no effect
How it was run: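 Fluorescence at 560 nm excitation, 665 nm emission reports UDG signal after 250 mM NaOH (2x) addition and 30 min. Enzymes (AID 1 uM, UDG 2 U/mL, at 4/3x) preincubated 10 min with compound, then 4 h with 4x 250 nM DJC20/DJC23 substrate at room temperature.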

[14] = target: Single-stranded DNA cytosine deaminase (Homo sapiens) (UniProt Q9GZX7); assay: Validation qHTS assay for inhibitors of Activation Induced Cytidine Deaminase (AID): AID signal (AID 1347429); note: % is set by controls: 0 for no effect and ±100 for the full control effect
Chain of Single-stranded DNA cytosine deaminase (Homo sapiens) (Q9GZX7 whole entry, looked up): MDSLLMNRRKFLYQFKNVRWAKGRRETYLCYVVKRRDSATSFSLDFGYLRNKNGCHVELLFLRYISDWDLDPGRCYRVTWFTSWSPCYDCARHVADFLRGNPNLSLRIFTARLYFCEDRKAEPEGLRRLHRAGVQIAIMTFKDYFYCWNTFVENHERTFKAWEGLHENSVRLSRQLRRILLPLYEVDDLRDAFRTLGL
How it was run: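 Compounds (up to 114 uM final) are tested against AID plus UDG using DJC20/DJC23 FRET substrate. Reactions incubate 4 hr at room temperature, receive NaOH for 30 min, and are read at Ex 540/Em 590 nm.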

[15] = Primary qHTS for inhibitors of La Crosse Virus (LACV) - induced cell death in SH-SY5Y cells (AID 1508616);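 note: top concentration of the series differs between compounds; 0% = infected DMSO wells and 100% = uninfected DMSO wells; higher means more rescue of cells from virus-induced death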
How it was run: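 Screening measures cell viability in LACV-infected SH-SY5Y cultures. Compound was added before virus (0.01 MOI), and ATP was detected by luminescence 6 days later.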

[16] = target: Calcium and integrin-binding protein 1 (Homo sapiens) (UniProt Q99828); assay: Validation qHTS for Identification of Calcium Integrin Binding protein 1 (CIB1) Competitor (AID 1508618); note: % is set by controls: 0 for no effect and ±100 for the full control effect
Chain of Calcium and integrin-binding protein 1 (Homo sapiens) (Q99828 whole entry, looked up): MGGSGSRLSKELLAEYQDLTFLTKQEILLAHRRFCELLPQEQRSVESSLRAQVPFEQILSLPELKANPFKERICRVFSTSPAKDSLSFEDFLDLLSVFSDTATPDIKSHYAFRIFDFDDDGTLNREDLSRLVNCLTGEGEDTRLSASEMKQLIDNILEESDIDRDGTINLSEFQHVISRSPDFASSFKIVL
How it was run: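 CIB1-GST (1 uM final) in 5 mM HEPES pH 7.4, 125 mM NaCl, 5 mM CaCl2, 0.01% Tween20 was preincubated 15 min at room temperature with compound (up to 114 uM), then FITC-alphaIIb peptide (100 nM) added for 15 min; fluorescence polarization read.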

[17] = Counterscreen qHTS for small molecule stabilizers of the endoplasmic reticulum resident proteome: GLuc-NoTag assay (AID 1508627);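 note: series mostly up to about 76 µM; 0% = thapsigargin alone and -100% = DMSO vehicle control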
How it was run: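 Secreted GLuc lacking the SERCaMP modification is measured in SH-SY5Y cells exposed to compound for 19 h and then to thapsigargin (100 nM, 4 h) to deplete ER calcium; hits retested at 11 concentrations, up to 76.6 uM.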

[18] = Cell Viability qHTS for small molecule stabilizers of the endoplasmic reticulum resident proteome (AID 1508629); conditions: cell viability counter-screen, 100 nM thapsigargin for final 4 h;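 note: human SH-SY5Y neuroblastoma cells carrying the GLuc-SERCaMP reporter; compound exposure about 46 h in total before the viability read; % is set by controls: 0 for no effect and ±100 for the full control effect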
Papain (Carica papaya) = Papain (Carica papaya) (UniProt P00784); assay: Primary qHTS assay for inhibitors of the protease papain (AID 1645873)
Chain of Papain (Carica papaya) (P00784 whole entry, looked up): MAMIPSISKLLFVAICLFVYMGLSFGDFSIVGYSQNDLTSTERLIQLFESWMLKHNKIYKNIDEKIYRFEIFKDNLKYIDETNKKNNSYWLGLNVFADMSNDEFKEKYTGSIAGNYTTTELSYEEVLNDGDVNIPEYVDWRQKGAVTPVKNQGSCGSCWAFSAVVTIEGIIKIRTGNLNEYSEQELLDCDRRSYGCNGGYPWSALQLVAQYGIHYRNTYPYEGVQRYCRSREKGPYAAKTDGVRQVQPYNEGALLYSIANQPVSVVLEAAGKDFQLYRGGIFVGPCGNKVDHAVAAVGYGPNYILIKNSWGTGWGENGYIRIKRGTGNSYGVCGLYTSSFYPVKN

[19] = target: Glutathione peroxidase 1 (Homo sapiens) (UniProt P07203); assay: Primary qHTS Assay for Inhibitors of Recombinant Selenoprotein Glutathione Peroxidase 1 (GPX1) (AID 1845191); note: % is set by controls: 0 for no effect and ±100 for the full control effect; nearly all actives have a fitted effect of over 65% in size
Chain of Glutathione peroxidase 1 (Homo sapiens) (P07203 whole entry, looked up): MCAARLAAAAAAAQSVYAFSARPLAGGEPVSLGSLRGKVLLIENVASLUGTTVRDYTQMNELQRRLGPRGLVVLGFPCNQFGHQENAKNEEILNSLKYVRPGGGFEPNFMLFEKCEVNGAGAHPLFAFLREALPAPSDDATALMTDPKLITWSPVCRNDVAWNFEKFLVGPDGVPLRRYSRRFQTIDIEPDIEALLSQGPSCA
How it was run: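 GPX1 10 nM, GR 100 nM, GSH 1 mM, NADPH 0.5 mM, CHP 0.5 mM (final). 30-min cpd preincubation, RT. Ex340/Em450 read t=0, t=15 min.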

[20] = target: Phospholipid hydroperoxide glutathione peroxidase GPX4 (Homo sapiens) (UniProt P36969); assay: Primary qHTS Assay for Inhibitors of Recombinant Selenoprotein Glutathione Peroxidase 4 (GPX4) (AID 1845192); conditions: outcome: dose series up to 50 µM unless noted; note: series mostly up to about 50 µM; % is set by controls: 0 for no effect and ±100 for the full control effect; nearly all actives have a fitted effect of over 65% in size
Chain of Phospholipid hydroperoxide glutathione peroxidase GPX4 (Homo sapiens) (P36969 whole entry, looked up): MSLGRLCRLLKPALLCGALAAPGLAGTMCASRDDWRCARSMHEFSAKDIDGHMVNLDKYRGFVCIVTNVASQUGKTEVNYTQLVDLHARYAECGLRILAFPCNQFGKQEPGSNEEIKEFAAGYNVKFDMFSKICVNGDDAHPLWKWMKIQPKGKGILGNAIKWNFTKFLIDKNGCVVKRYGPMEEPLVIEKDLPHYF
How it was run: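 qHTS, GR-coupled: GPX4 200 nM + cpd 30 min RT → GSH 1 mM, NADPH 0.5 mM, GR 100 nM → CHP 0.5 mM start; fluor 340/450 at t0 and t15 min; no-enzyme wells as control.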

S=C(Nc1ccccc1)Nc1nccs1
active: Potency [5] 1.58 µM | Potency [6] 13.1 µM
inactive: outcome [1] | outcome [2] | outcome [3] | outcome [4] | outcome [7] | outcome [8] | Potency [9] | outcome [10] | outcome [11] | outcome [12] | outcome [13] | Potency [14] | outcome [15] | outcome [16] | Potency [17] | max response [18] -3.94% | Potency (Papain (Carica papaya)) | Potency [19] | Potency [20]
